The entries come from a sample that favours hits as a whole.
FECH block: inhibitors of human ferrochelatase. purified FECH, Ni-mesoporphyrin absorbance 550 nm. AID 1671448. calls only at 10 µM (by protocol). 20,000 compounds, 3.3% hits. P22830;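 active = enzyme reaction rate more than 3 SD below the solvent-only control wells on the same plate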;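 also: lower slope than DMSO wells means FECH inhibition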
Target sequence (P22830 whole entry, looked up): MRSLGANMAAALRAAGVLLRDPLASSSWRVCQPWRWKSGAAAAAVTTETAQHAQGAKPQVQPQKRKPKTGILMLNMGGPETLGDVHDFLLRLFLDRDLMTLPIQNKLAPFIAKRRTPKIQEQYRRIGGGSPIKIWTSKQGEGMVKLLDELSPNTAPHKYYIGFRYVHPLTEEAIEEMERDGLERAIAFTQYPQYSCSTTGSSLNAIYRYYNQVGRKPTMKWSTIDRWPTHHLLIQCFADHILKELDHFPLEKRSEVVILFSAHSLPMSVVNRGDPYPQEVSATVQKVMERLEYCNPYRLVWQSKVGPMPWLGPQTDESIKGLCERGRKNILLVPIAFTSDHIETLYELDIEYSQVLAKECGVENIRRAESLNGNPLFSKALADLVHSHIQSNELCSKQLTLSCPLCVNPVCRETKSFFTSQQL
The depositor's hits bear a star; i = inactive; + = active, no number.

SMILES	FECH block
Cc1cccc(OCC(=O)Nc2cccc(OCc3cc(=O)n4ccc(C)cc4n3)c2)c1	i
CCOc1ccccc1NCc1cc(=O)n2[nH]c(NCc3ccccc3)nc2n1	i
Cc1ccc(Nc2nc(NCCN(C)C)nc3c2cnn3-c2ccccc2)cc1C	i
CN1CCCC1CCNC(=O)CCC(=O)NC1CCCC1 (stereo unspecified)	i
O=C(NC1CCCCC1)c1nc[nH]c1C(=O)NCc1ccccn1	+
CCCc1cc(Sc2ccc(NC(=O)c3cccc(F)c3)cc2)n2ncnc2n1	+
O=c1cc(CNc2ccc(F)cc2)nc2nc(NCc3ccc(F)cc3)[nH]n12	i
O=C1C[C@H]2CC[C@@H](CN1)N2C(=O)CCc1cnccn1	i
Cc1cccc(C)c1C(=O)N1CC[C@@](C)(O)[C@@H](Cc2ccccc2)C1	+
CCCc1cc(=O)n2[nH]c(CNc3ccc(C)c(Cl)c3)nc2n1	+
CCc1ccc(NC(=O)NCCc2nc3cccnc3n2C2CCCCC2)cc1	i
Cc1ccc(N2C(=O)CCS2(=O)=O)cc1S(=O)(=O)Nc1cccc2cccnc12	i
CC(=O)NCCc1cn(-c2cccc(OC(C)C)c2)cn1	+
CCCc1c(C)nc2ncnn2c1Sc1ccc(NC(=O)c2cc(OC)c(OC)c(OC)c2)cc1	i
CC(C)n1cnc2nc(CSc3ccccc3NC(=O)Cc3ccccc3)cc(=O)n21	i
Nc1cccc(-c2cccc(OCc3ccccc3)c2)n1	i
Cc1cccc(-c2c(-c3ccccc3)ncn2CCN2CCOC2=O)c1C	i
Cc1ccc(N(Cc2nc3nc(C)cc(C)n3n2)S(=O)(=O)c2ccc(Cl)cc2)cc1	+
CCCCC1C(=O)N(C)CCN1C(=O)c1ccccc1NCC(=O)O (stereo unspecified)	i
Cc1cccc(NC(=O)CN2CCCN(Cc3ccc(Cl)cc3)S2(=O)=O)c1	i
Cc1cc(Sc2ccccc2NC(=O)C(C)C)n2nc(-c3ccccc3)nc2n1	i
Cc1nn(C)c(C)c1-c1cc(C(=O)N2CCOC(C(F)(F)F)C2)n(C)n1 (stereo unspecified)	i
Cc1cccc(S(=O)(=O)NCc2nc3cccnc3n2C2CC2)c1	i
COc1ccc(OCC(=O)Nc2cccc(OCc3cc(=O)n4cc(Cl)ccc4n3)c2)cc1	i
COc1ccc(OCCNS(=O)(=O)c2cc(N3C(=O)CCS3(=O)=O)ccc2C)cc1	i
SMILES	FECH block
CCc1cccc(NC(=O)C2CCN(c3ccc(-c4cccs4)nn3)CC2)c1	i
CN1CC(=O)N(CC(=O)Nc2ccc3c(c2)OCO3)c2ccccc2C1=O	+
Cc1c(Cl)cccc1NC(=O)CN1CCCN(Cc2ccccc2Cl)S1(=O)=O	+
CC(C)c1nccc(CN2CCCC2c2ccc(F)cc2)n1 (stereo unspecified)	i
O=C1NCCN1CCNc1nccc(CCC(F)(F)F)n1	i
CCn1nc(C(C)C)cc1C(=O)NCc1ccc2nonc2c1	i
COc1ccc(Cn2c(CNS(=O)(=O)c3ccc(Cl)cc3)nc3cccnc32)cc1	i
Cc1ccc(C2=CC(c3ccc(Cl)cc3)n3nc(NC(=O)c4cccc(Cl)c4)nc3N2)cc1 (stereo unspecified)	i
CCOC(=O)c1c(NC(=O)c2cc3ccccc3oc2=O)sc2c1CCN(CC)C2	i
CCc1ccccc1NC(=O)CN1CCN(Cc2ccccc2C)S1(=O)=O	i
CN1CCC2(CC1)CN(C(=O)CNC(N)=O)CCCN2C	i
Cc1cnc(CN(C)CC(=O)Nc2cccc(F)c2C)[nH]1	+
CCCCN(Cc1nc2nc(C)cc(C)n2n1)C(=O)c1cccc([N+](=O)[O-])c1	i
CC(C)(C)CNC(=O)c1nc[nH]c1C(=O)NCc1ccccc1	i
COc1cccc(NCc2cc(=O)n3[nH]c(NCc4ccc(F)cc4)nc3n2)c1	i
CC(=O)c1cccc(NC(=O)CN2CCCN(Cc3ccccc3Cl)S2(=O)=O)c1	i
COc1cc(Cl)cc2c1OC=CC(C(=O)Nc1ccc(S(N)(=O)=O)cc1)=C2	+
COCCn1c(CNS(=O)(=O)c2ccc(CC(C)C)cc2)nc2cccnc21	+
Cc1nc2nc(C)c(NC(=O)Nc3cc(Cl)ccc3C)c(=O)n2[nH]1	i
O=C(c1cccc(NCc2ccc(F)cc2)c1)N1CCNCC1	i
Cc1cc(C)cc(S(=O)(=O)NCc2nc3cccnc3n2C(C)C)c1	i
CCCNC(=O)c1ccccc1NC(=O)CN1c2ccc(C(C)C)cc2-c2ccccc2S1(=O)=O	i
COCCNC(=O)C1(C)Cn2c(cc3ccsc32)C(=O)N1Cc1ccc(OC)cc1OC (stereo unspecified)	i
COc1ccccc1CNC(=O)c1nc[nH]c1C(=O)N1CCC(C)CC1	i
COc1ccc(CNc2nc3nc(CNc4cccc(C)c4)cc(=O)n3[nH]2)cc1	i
SMILES	FECH block
O=C(Nc1nc2n(n1)C(c1ccc(Cl)cc1)C=C(c1ccccc1)N2)c1ccc(F)cc1 (stereo unspecified)	i
CCc1cc(Sc2ccccc2NC(=O)c2cccc(F)c2)n2ncnc2n1	i
CCc1cc(CN(C)C2CCN(C(=O)c3ccccn3)CC2)on1	i
Cc1cc(C)cc(C(=O)Nc2ccc(Nc3nc(C)cc(N(C)C)n3)cc2)c1	+
O=C(CCc1ccccc1)Nc1nc2n(n1)C(c1ccccc1Cl)C=C(c1ccccc1)N2 (stereo unspecified)	i
Cn1nnnc1SCCNC(=O)c1cnn2ccn(C)c12	i
Cc1cccc(NC(=O)Nc2c(C)nc3nc(C)[nH]n3c2=O)c1	i
O=C(c1ccc2oc(=O)n(Cc3ccccc3)c2c1)N1CCN(Cc2ccccc2)CC1	+
Cc1ccc(CN2CCCN(CC(=O)Nc3cc(C)ccc3C)S2(=O)=O)cc1	i
Nc1ncccc1OCc1nc(COc2ccccc2)no1	i
Cc1nnsc1CN(C)CCC(=O)Nc1nc2ccccc2s1	i
Cc1ccccc1Nc1nc(NCCN2CCOCC2)nc2c1cnn2-c1ccccc1	i
Fc1ccc(Nc2nc(NCC3CCCO3)nc3c2cnn3-c2ccccc2)cc1 (stereo unspecified)	i
CC(C)C(=O)Nc1nc2n(n1)C(c1ccc(Cl)cc1)C=C(c1ccc(Cl)cc1)N2 (stereo unspecified)	i
CCCCc1nnc(NC(=O)CSCc2cc(=O)n3oc(C)cc3n2)s1	i
Cc1ccc(-c2nc3cccnc3n2CCNS(C)(=O)=O)cc1	i
O=C(CN1c2ccc(Br)cc2-c2ccccc2S1(=O)=O)NCc1cccnc1	+
CCOc1ccc(CC(=O)Nc2cc(C)nn2-c2ncnc3c2cnn3-c2ccc(Cl)cc2)cc1	+
CSc1nc(-c2ccccc2)c(C#N)c(N2CCN(c3ccc(F)cc3)CC2)n1	i
CCCc1c(C)nc2ncnn2c1Sc1ccc(NC(=O)c2c(OC)cccc2OC)cc1	i
O=C(CC(c1ccccc1)c1ccc(F)cc1)NCc1ncn[nH]1 (stereo unspecified)	i
COc1ccc(C(=O)N(Cc2nc3nc(C)cc(C)n3n2)c2cccc(C)c2)cc1	+
COCCCNC(=O)c1ccc(Cn2c(=O)c3cc(OC)c(OC)cc3n(CC(N)=O)c2=O)cc1	i
COc1ccc(CC(=O)Nc2ccccc2Sc2c(C)c(C)nc3nc(-c4ccccc4)nn23)cc1	i
Cc1cccnc1CC(C)NC(=O)c1cc(C(C)C)n2ncnc2n1 (stereo unspecified)	i
CCOc1cccc(CN2CCC(Cc3nnc(SC)n3C)CC2)c1O	i
O=C(CCC(=O)N1CCc2cc(S(=O)(=O)NCCC3=CCCCC3)ccc21)N1CCCCCC1	i

Screening data: PubChem, Corson Lab, School of Medicine, Indiana University
